According to the supplement of paper PMC12632987:
The full ranking holds about 1,800 sequences; the median of “median log2 fold change of GCK-ALFA target abundance (FLAG IP / Myc IP barcode read proportion)” is about 0.14, and the lowest 2% start at about -0.84. The entries come from a sample that favours the lowest values as a whole.

T1: TRAF2, Q12933
T1 chain: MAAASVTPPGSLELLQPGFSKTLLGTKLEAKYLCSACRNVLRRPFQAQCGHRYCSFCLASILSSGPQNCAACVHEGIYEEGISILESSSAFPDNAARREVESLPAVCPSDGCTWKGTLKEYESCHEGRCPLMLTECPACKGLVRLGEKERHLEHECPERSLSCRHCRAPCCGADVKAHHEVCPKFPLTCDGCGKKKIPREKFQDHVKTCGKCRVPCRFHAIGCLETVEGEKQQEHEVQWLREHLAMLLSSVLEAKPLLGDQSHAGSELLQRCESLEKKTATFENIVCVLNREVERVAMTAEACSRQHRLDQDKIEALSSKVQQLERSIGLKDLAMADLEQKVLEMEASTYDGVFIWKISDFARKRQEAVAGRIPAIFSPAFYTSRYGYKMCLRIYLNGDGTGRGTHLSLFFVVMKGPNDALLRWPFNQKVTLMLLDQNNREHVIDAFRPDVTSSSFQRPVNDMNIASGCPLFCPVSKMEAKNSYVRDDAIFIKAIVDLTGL

B1: traf2_out_20_3_2107 (protein)
chain: KELEEELEKELEEAIKLLEEAAKLADEETAKRLEELRKRVEASRELPYTDRLVALSEVRREVLALAQEAEAAGKEELAKVLEEAADELNKAMNLLMKIIE
B2: traf2_out_15_48_1346 (protein)
chain: DIEKEQKIASEIADDSDKLKDKVAKELEELQKKANPEEAAILDELIAAIRSGASLRTVRGLLLQAQPKFSPETAAKLKALAEEIDELIRENSKRYNEVLK
B3: traf2_out_18_117_1795 (protein)
chain: SEREEIIEELEELAERLGKAASELGKAVLDNWEKLTPEEKSEAMDVLADLSAVRRRAQELIHKIKTENIPVEEARKELEELKKEAEAALAAAEAKIARIK
B4: traf2_out_9_108_2595 (protein)
chain: MTEEEKEEETYEKILKLAKDFLERYDVSEELRADMEAAIEQAEKLRKEGEKRTANILIAISTARVAYEIGEEAVKDFLAELKKIDERSYNAAKRMVKLLK
B5: traf2_out_13_95_1087 (protein)
chain: SAETNAKINEIADKMMEKIEAILDKLSEEVADDPELKAEVEAAKELAITRGVNEAIHKLRELSKAHPEYKEKLDKAIDEIEKVKREASKEISKLLKEEKE
B6: traf2_out_6_3_2532 (protein)
chain: SHMSLLKDAKTVLENMGITTIEELKALVKAEVNAIKKLISRKDVDEADLAGARSVVALSRAMVEVAKETLPDFTEEDYEELNKLLEETEKLIKEREEKLK
B7: traf2_out_17_178_1748 (protein)
chain: NEEELKKIINEKNNEIADIAEKLAEEILKLAKEDPSISPETLALIEEARRNGSHNTAVALFLEASKNEETKKKVEELHKKASEEMNKLAKEREEAIEKYK
B8: traf2_out_11_104_639 (protein)
chain: LTREQAREFNDFAMAKEDEARAVAAELAAALEAAGETAAAARVRAALAHPGAGISTFRNLLEDLLPTLSPAAAAQARAAIARLAALQREVSAKLNELEAK
B9: traf2_out_6_156_2377 (protein)
chain: TKEEILKKAKEKIEKEIKKLAEASEEKKIKYISEIAGAVYKALQALREAGASVEEIKKAVEELKKVAEEEAKKAGLPEDTINLLLSSINAVGEVALREAE
B10: traf2_out_17_178_1665 (protein)
chain: TKEEERKKISELTDKLIDLAEAAADRALALAEREGDLSPEELAALREARRRGSATDVRALMRRWIPRLRSAAELGALLEEFEAEYRKLSKEIAEAYEKYE
B11: traf2_out_11_155_731 (protein)
chain: EKKEKARREIVDFAIEQGDELEAFVEALIKEVEKEDPELAKELRAVFEEHRKYSARSAALAAIDVLRKHGYEERAEELEKKIEEANKKASEFIKKIEEEL
B12: traf2_out_20_38_2042 (protein)
chain: EEEEKEEEQIELDVEIANEALDEVEERFAKWRAEGLSLEEIAERVKEEIRKAFKEAGLEEKLPEYLEQIDLVRDSPDAERLLERILARALALVRRKKREK
B13: traf2_out_20_38_2026 (protein)
chain: SMEEEEEKKLEELIKVAQEAYDEAEKKIEELKKEGKSIEEIAEIAKEEIERILSEEGLEEEKEELIEEVDLVLDSPDAERLIARILARAVALAHQKRLEK
B14: traf2_out_20_38_2028 (protein)
chain: SEEEEEKKRLEELIKVANEAYDKAEKKIAKLKAEGKTIEEIAEEAKEEVERILSEVGLEEEREELIEDIDRVLDSPDAERLIARILARAVALAYQKELQK
B15: traf2_out_5_189_2315 (protein)
chain: SAREEEQKALNEKAKEIGKEVTKLINEMKKEGKSWEEIAEKMLEKMKTLPVDDAALYSGIFYSIMLGEAIANNDEKLKEIAEKFREKAKELIKEKEKKEA
B16: traf2_out_17_162_1608 (protein)
chain: MELEEKLKKLKELLEELEKKLKRLEEKLKNIEKLSKEELSDLLVEASEARRKALEALEEIKKLKEKLDKEEYEKLSKRFEEIAEKFQRIANKFYKELEKK
B17: traf2_out_3_89_2292 (protein)
chain: SEERERKIRLARERAERYARGFEKSARRVAKEMLKEGYSLETLRGVLEAARTALVEVFREELRELGLSEEDIRELVEELERRLREIVEKVLEEAEKKRKE
B18: traf2_out_20_3_2164 (protein)
chain: SELEKKLEEELERALKLLKKAAELSDEETKKKLKELIERLKESRSLSPSDRLVVVSEVRREVLLLAQKAKAEGKEELAKLLEEAAEELNRAMQLLYEIIE
B19: traf2_out_13_95_1191 (protein)
chain: EEEKRKKYAERTNAIADELLDHADAKIAELEAATGDPELGAELRRVLDRGGVSALIHRIRELAKEDPAYREAYEAAAAELEAKRREAGRRVAEAEKEIEA

Biological target: T1, TRAF2, Q12933
Assay: median log2 fold change of GCK-ALFA target abundance (FLAG IP / Myc IP barcode read proportion) (log2 ratio); each designed protein is fused to an ALFA-tag nanobody in HEK293 cells to bring the named protein to FLAG-tagged glucokinase (GCK); Myc marks an untargeted standard; higher = target protein stabilised (more abundant)
Details: target protein: 3xFLAG-MCP-GCK-ALFA reporter; HEK293 landing pad (RPLP)
In short: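 HEK293 landing-pad cells received a recombined binder library fused to the ALFA nanobody and were induced with 2 μg mL^−1 doxycycline, then transfected with a plasmid encoding a FLAG-tagged target and a Myc-tagged standard. Lysates were collected after 48 h for anti-FLAG and anti-Myc immunoprecipitation, and the circular RNA barcodes were reverse transcribed, amplified and sequenced. Target abundance for each binder is the median log2 ratio of FLAG to Myc barcode read proportions. Barcodes had to reach a proportion of at least 10^−7 in both replicates, each binder needed at least 3 barcodes per replicate, a pseudocount of 10^−6 was applied, and the two replicates were pooled.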

Binder	median log2 fold change
B1	0.327
B2	0.203
B3	0.171
B4	-0.632
B5	0.249
B6	-1.3
B7	0.486
B8	0.214
B9	0.122
B10	0.057
B11	0.0471
B12	-0.0369
B13	-0.0149
B14	-0.966
B15	0.387
B16	-0.073
B17	-1.24
B18	-0.157
B19	0.242
